# According to PubChem BioAssay (EPA / NIEHS):
# Values joined by “and” are separate entries in the source; they are usually repeats but may differ in a detail not shown here. Equal entries are not always repeated. Results filed as inconclusive are left out. More than one record can exist for a structure, and the calls need not agree. Active and inactive are the calls of the source. The calls were made as follows: active = hit-call score of the fitted dose curve at least 0.9, where 1 is the maximum; inconclusive = response in the unintended direction; inactive = score below 0.9.
# Experiment: TOX21_p53_BLA_p4_viability: Viability Assessment in the Tox21 HCT-116 p53 Agonism Beta-lactamase Assay, Phase 4 (AID 2283597);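 also: hits lower the luminescence signal meaning cytotoxicity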
# Source text: TOX21_p53_BLA_p4 is a cell-based, single-readout assay that uses HCT116, a human intestinal cell line, […] in a 1536-well plate.TOX21_p53_BLA_p4_viability is an assay readout measuring cellular ATP content and detected with CellTiter-Glo Luciferase-coupled ATP quantitation.TOX21_p53_BLA_p4_viability used a type of viability reporter where loss-of-signal activity can be used to understand changes in the cell viability. Furthermore, this assay endpoint can be referred to as a secondary readout, because this assay has produced multiple assay endpoints where this one serves a viability function. To generalize the intended target to other relatable targets, this assay endpoint is annotated to the cell cycle intended target family, where the subfamily is cytotoxicity.
# Thawing Method: Place 14 mL of pre-warmed thaw medium into a 15 mL of conical tub. Remove the vial of cells to be thawed from liquid nitrogen and thaw rapidly by placing at 37C in a water bath with gentle agitation for 1-2 minutes. Decontaminate the vial by wiping with 70% ethanol before opening in a biological safety cabinet. Transfer the vial contents drop-wise into 14 mL of thaw medium in a sterile 15-mL conical tub. Centrifuge cells at 900 rpm for 4 minutes and resuspend in thaw medium. Transfer contents to the T75 tissue culture flask containing Thaw Medium and place flask in a humidified 37C/5% CO2 incubator. Switch to growth medium at first passage.Propagation Method: Aspirate medium, rinse once in DPBS, add 0.25% Trypsin/EDTA and swirl to coat the cell evenly. Add an equal volume of Growth Medium to inactivate Trypsin after 2-3 minutes incubation at 37C. Centrifuge cells at 900 rpm for 4 minutes and resuspend in growth medium. Cell should be passage or fed at least twice a week.Assay Protocol: Harvest cells from culture in growth medium and resuspend in assay medium. 2.2 Dispense 4000 cells/5 uL/well into 1536-well black/clear bottom plates using a Multidrop dispenser. After the cells were incubated at 37C for 5 hours, 23 nL of compounds dissolved in DMSO were transferred to the assay plate by a PinTool resulting in a 217-fold dilution. Incubate the plates for 16 hours at 37C, 5% CO2. Add 1 uL of 6X LiveBLAzer FRET B/G (CCF4-AM) Substrate Mixture to each well using a BioRAPTR dispenser and incubate the plates at room temperature for 2 hours. Measure fluorescence intensity at 460 and 530 nm emission and 405 nm excitation by an Envision detector. Data is expressed as the ratio of 460nm/530nm emissions. Add 4 uL of Cell-titer Glo to each well using BioRAPTR and incubate the plates at room temperature for […]. For cell viability readout that measures cytotoxicity, 4 ul/well of CellTiter-Glo reagent was added into the assay plates using a Flying Reagent Dispenser. After 30 min incubation at room temperature, the luminescence intensity in the plates was measured using a ViewLux plate reader.
SMILES,AC50,outcome
CC1=C(/C=C/C(C)=C/C=C/C(C)=C/C=O)C(C)(C)CCC1,67 µM (active),
CC[C@@]1(O)C[C@@H]2CN(CCc3c([nH]c4ccccc34)[C@@](C(=O)OC)(c3cc4c(cc3OC)N(C)[C@H]3[C@@](O)(C(=O)OC)[C@H](OC(C)=O)[C@]5(CC)C=CCN6CC[C@]43[C@@H]65)C2)C1,,inactive
Nc1cc(S(=O)(=O)O)ccc1S(=O)(=O)O,,inactive
C[C@@H]1CC[C@H]2C(C)(C)[C@H]3C[C@@]12CC[C@@]3(C)O,,inactive
O=C(O)O,,inactive
COc1cc(NS(C)(=O)=O)ccc1Nc1c2ccccc2nc2ccccc12,25.6 µM (active),
CC(C)OC(=O)c1cc2c(OCC(O)CNC(C)(C)C)cccc2[nH]1 (stereo not given),,inactive
O=C(OCCO)c1ccccc1O,,inactive
CC12CCC(C[N+](C)(CCC[N+](C)(C)C)C1)C2(C)C (stereo not given),,inactive
CCCCCCCCC(CCCCCC)C(=O)O (stereo not given),,inactive
NS(=O)(=O)c1cc2c(cc1C(F)(F)F)NCNS2(=O)=O,,inactive
O=[N+]([O-])c1ccccc1C(F)(F)F,,inactive
C=CC(=O)O,,inactive
OCCN1CCN(CCCN2c3ccccc3Sc3ccc(Cl)cc32)CC1,15.8 µM (active),
Cc1cc(-n2c(=O)[nH]c(=O)n(C)c2=O)ccc1Oc1ccc(S(=O)(=O)C(F)(F)F)cc1,,inactive
Cc1ccc2c(c1)c1c3n2CCNC3CCC1 (stereo not given),,inactive
C=C(CC)C(=O)c1ccc(OCC(=O)O)c(Cl)c1Cl,45.8 µM (active),inactive
Cc1ccc(NC(=O)N(C)C)cc1NC(=O)N(C)C,,inactive
CO[C@H]1C[C@H](O[C@@H]2/C(C)=C/C[C@@H]3C[C@@H](C[C@]4(CC[C@H](C)[C@@H](C5CCCCC5)O4)O3)OC(=O)[C@@H]3C=C(C)/C(=N/O)[C@H]4OC/C(=C\C=C\[C@@H]2C)[C@]43O)O[C@@H](C)[C@@H]1O,40.7 µM (active),

SMILES,AC50,outcome
CCCCOC(=O)COc1ccc(Cl)cc1Cl,,inactive
Cc1ccccc1CNc1ncnc2c1ncn2[C@@H]1O[C@H](CO)[C@@H](O)[C@H]1O,,inactive
C=Cc1ccc(S(=O)(=O)O)cc1,46.1 µM (active),inactive
COc1cc2c(cc1OC)-c1cc3ccc(OC)c(OC)c3c[n+]1CC2,,inactive
C#CCN(C)Cc1ccccc1,,inactive
Oc1cc(O)c2c(c1)O[C@H](c1ccc(O)c(O)c1)[C@H](O)C2,,inactive
NCC[C@H](O)C(=O)N[C@@H]1C[C@H](N)[C@@H](O[C@H]2O[C@H](CN)[C@@H](O)[C@H](O)[C@H]2O)[C@H](O)[C@H]1O[C@H]1O[C@H](CO)[C@@H](O)[C@H](N)[C@H]1O,,inactive
CC(=O)Oc1cccc(C(=O)O)c1OC(C)=O,,inactive
NC(=O)c1ncn([C@@H]2O[C@H](CO)[C@@H](O)[C@H]2O)n1,,inactive
CCCCCCCC/C=C\CCCCCCCCN,,inactive
COCCCOc1cc(C[C@@H](C[C@H](N)[C@@H](O)C[C@H](C(=O)NCC(C)(C)C(N)=O)C(C)C)C(C)C)ccc1OC,,inactive
O=[N+]([O-])c1ccc(Oc2ccc(N=C=S)cc2)cc1,,inactive
COc1ccccc1OC(=O)Oc1ccccc1OC,,inactive
CCn1cc(C(=O)O)c(=O)c2cc3c(cc21)OCO3,,inactive
CC(=O)Oc1ccc(C2(c3ccc(OC(C)=O)cc3)C(=O)Nc3ccccc32)cc1,580 nM (active) and 459 nM (active),
COc1cc(O)cc(O)c1,,inactive
CC[N+](CC)(CC)CCC(O)(c1ccccc1)C1CCCCC1 (stereo not given),,inactive
CCCCCCCN(CC)CCCC(O)c1ccc(NS(C)(=O)=O)cc1 (stereo not given),,inactive
COc1ccc2cc1Oc1cc3c(cc1OC)CC[N+](C)(C)[C@H]3Cc1ccc(cc1)Oc1c(OC)c(OC)cc3c1[C@@H](C2)[N+](C)(C)CC3,,inactive
